A selection: hits, their analogues and other compounds. The true share with any hit is near 32%.
PostGolgi yeast: phenotypic screen on post-Golgi transport, primary screen | hit rate 0.9% among 98,000 | inhibition, % at 10 µM | AID 739, 2007 | post-Golgi transport phenotypic cell assay;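 further: yeast cells grown in 1536-well plates; yeast grown about 18 h at 30C before absorbance read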
CYP2C9 act: human CYP2C9 activators, primary screen, biochemical, luminescence; Cytochrome P450 2C9 (Homo sapiens), P11712; recombinant CYP2C9, luciferin-H conversion; hits give high values; factor 1 = untreated enzyme, 0 = blocked; activation factor at 5 µM; hit rate 1.4% among 96,000; AID 1024, 2008;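 active means activation factor of 2 or more for CYP2C9 at a 5 µM dose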
Target sequence (P11712 whole entry, looked up): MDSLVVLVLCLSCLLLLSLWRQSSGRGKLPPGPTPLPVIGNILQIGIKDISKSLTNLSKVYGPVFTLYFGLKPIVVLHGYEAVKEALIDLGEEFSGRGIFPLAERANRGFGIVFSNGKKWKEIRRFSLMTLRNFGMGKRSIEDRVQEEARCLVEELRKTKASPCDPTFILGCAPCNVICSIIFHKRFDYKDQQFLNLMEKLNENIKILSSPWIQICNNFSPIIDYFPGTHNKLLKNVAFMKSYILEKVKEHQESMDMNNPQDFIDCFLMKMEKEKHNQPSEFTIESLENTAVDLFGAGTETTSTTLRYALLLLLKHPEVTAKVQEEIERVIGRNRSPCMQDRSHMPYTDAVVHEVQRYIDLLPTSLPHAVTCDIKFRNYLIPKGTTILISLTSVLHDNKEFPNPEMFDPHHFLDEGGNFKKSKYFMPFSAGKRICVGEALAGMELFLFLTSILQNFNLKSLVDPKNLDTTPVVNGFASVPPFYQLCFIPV
PostGolgi ctrl: growth inhibition of yeast control strain, primary screen, counter-screen for post-Golgi transport modulator project | AID 738, 2007 | efflux-deficient yeast background strain, growth absorbance A615, 16 h | hit rate 5% among 98,000 | inhibition, % at 10 µM
CYP2C19 inh: blockers of cytochrome P450 2C19 activity – biochemical, luminescence, ADME assay, primary screen | CYP2C19 Supersomes, luciferin-H EGE luminescence, 30 min | inhibition, % at 5 µM | hit rate 21% among 96,000 | AID 778, 2007;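 active means CYP2C19 inhibition above a set limit at 5 µM in the primary screen, cut at about 50% in these data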
CYP2C9 inhib: blockers of cytochrome P450 2C9 activity – biochemical, luminescence, ADME assay, primary screen; inhibition, % at 5 µM; AID 777, 2007; P11712; CYP2C9 Supersomes, luciferin-H conversion; hit rate 20% among 96,000;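 active means blocking of liver enzyme CYP2C9 beyond about 50% at 5 µM, limit read from the data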
CYP2C19 activ: human CYP2C19 activators, primary screen, biochemical, luminescence; Cytochrome P450 2C19 (Homo sapiens), P33261; recombinant CYP2C19, luciferin-H EGE luminescence; hits give high values; 0 = fully inhibited enzyme, 1 = untreated enzyme; activation factor at 5 µM; 96,000 tested, under 10 active; AID 1025, 2008;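 active means activation factor of at least 2 at 5 µM in the primary screen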
Numbers stand for hits; – = inactive; · = no result shown. Unless noted, no stated cut-off is given here; in the data, active means inhibition above about 30%; inactive means the rest.

SMILES | PostGolgi yeast | CYP2C9 act | PostGolgi ctrl | CYP2C19 inh | CYP2C9 inhib | CYP2C19 activ
COc1ccc(Cl)cc1N(CC(=O)N1CCN(Cc2ccccc2)CC1)S(C)(=O)=O | – | – | – | 55 | – | –
O=S(=O)(c1cccs1)N1CCCc2ccccc21 | – | 2.1 | – | 85 | – | –
COc1cccc(CNC(=O)c2cc3oc4ccccc4c3n2C)c1OC | – | – | – | – | – | –
c1ccc(CN2CCC(Nc3nc(-c4ccccc4)nc4ccccc34)CC2)cc1 | – | – | – | 61 | 86 | –
COc1ccccc1-c1c(NC(=O)c2ccco2)n(-c2ccccc2)nc(C)c1=O | – | – | – | – | – | –
CC1CCN(S(=O)(=O)c2cccc(C(=O)NCc3cccs3)c2)CC1 | – | – | – | – | – | –
CC(=O)NCCc1ccc(S(=O)(=O)NC2OC(=O)c3ccccc32)cc1 (stereo not given) | – | – | – | – | – | –
CCOc1ccc2[nH]c(=O)c(CN(Cc3cccs3)C(CC)c3nnnn3C(C)(C)CC)cc2c1 (stereo not given) | – | – | 37 | 63 | 87 | –
Cc1cccc(C(C)(C)C)c1OCCCCN1CCCC1 | – | – | – | – | – | –
CCOc1ccccc1N1C(=O)c2ccc(C(=O)Nc3cccnc3)cc2C1=O | – | – | – | 57 | 65 | –
COC(=O)c1ccccc1NC(=O)c1cnn2c(C(F)F)cc(C3CC3)nc12 | – | – | 43 | – | – | –
COc1cc(CCC(=O)N2CCN(c3ccc(N4CCOCC4)nn3)CC2)cc(OC)c1OC | – | – | – | – | – | –
O=C(N/N=C/C1C(c2ccccc2)C1(Cl)Cl)c1cccc(Br)c1 (stereo not given) | – | – | – | – | 70 | –
COC(=O)C(C)Oc1ccc(-c2nccc(-c3cccs3)n2)cc1 (stereo not given) | – | – | – | – | 65 | –
CCc1nnc(NCn2nc(C)cc2C)s1 | – | – | – | – | – | –
COC(=O)c1c(C)[nH]c(C(=O)CN2CCOCC2)c1C | – | – | – | 62 | – | –
COC(=O)CNC(=O)CNC(=O)Nc1ccccc1Cl | – | – | – | – | – | –
CC1CCCCN1C(=O)COC(=O)c1n[nH]c2ccccc12 (stereo not given) | – | – | – | – | – | –
CCOC(=O)C(NCc1ccccc1OC)(NC(=O)c1ccccc1)C(F)(F)F (stereo not given) | – | – | – | – | 62.9 | –
Cc1ccc(C)c(S(=O)(=O)NCc2ccc(C(=O)N3CCC(Cc4ccccc4)CC3)cc2)c1 | – | – | – | – | – | –
Cc1nc2ccccc2nc1N1CCCCC1 | – | – | – | – | – | –
Cc1cccc(N2CCN(C(=O)COc3cc(=O)n(C)c4ccccc34)CC2)c1C | – | – | – | 51.3 | – | –
O=C(NCc1cccs1)C1CCCN(S(=O)(=O)c2ccc3c(c2)OCO3)C1 (stereo not given) | – | 2.1 | – | – | – | –
COc1cc(NC2=CC(=O)CC(C)(C)C2)cc(OC)c1OC | – | – | – | – | – | –
COc1ccc(CCNC(=O)c2cc(-c3ccc(C)cc3O)n[nH]2)cc1OC | – | – | – | – | – | –
SMILES | PostGolgi yeast | CYP2C9 act | PostGolgi ctrl | CYP2C19 inh | CYP2C9 inhib | CYP2C19 activ
Cc1cc(NC(=O)c2cc(-c3ccc(C)s3)nc3ccccc23)no1 | – | – | – | 67 | 86 | –
O=C(OCc1nc2ccc(Cl)cc2n1CCO)c1ccc2c(c1)OCO2 | – | – | – | – | – | –
CC(C)c1ccc(CN2CC(C(=O)O)CC2=O)cc1 (stereo not given) | – | – | – | – | – | –
COc1ccc(/C(O)=C2\C(=O)C(=O)N(Cc3ccco3)C2c2cc(OC)ccc2OC)cc1 (stereo not given) | – | · | – | · | · | ·
CC(C)Nc1nnc(SCC(=O)Nc2ccc(F)cc2)s1 | – | – | – | 91 | 70 | –
O=C(COC(=O)c1n[nH]c2ccccc12)NC(=O)NC12CC3CC(CC(C3)C1)C2 | – | – | – | – | – | –
O=C1/C(=C/c2ccc([N+](=O)[O-])cc2)C=C(c2ccccc2)N1c1ccc(O)cc1 | 92 | – | 74 | – | – | –
Cc1cc2c(cc1C)CSC(c1ccc(O)cc1)SC2 | – | – | – | – | – | –
COc1cc(OC)cc(C(=O)N[C@H](C(=O)Nc2ccccc2N2CCOCC2)C(C)C)c1 | – | – | – | – | – | –
CN(C)C=Nc1ncc2c3ccccc3n(CCN(C)C)c2c1C#N | – | – | – | – | 58 | –
Cc1ccc(NC(=O)CSc2n[nH]c(-c3ccncc3)n2)cc1 | – | – | – | 61.5 | 94.4 | –
Cc1cc(-n2c(C)cc(C(=O)CN3C(=O)NC4(CCCCCC4)C3=O)c2C)no1 | – | – | – | – | – | –
O=C(Nc1ccncc1)Nc1ccccn1 | – | – | – | 91 | 68 | –
c1ccc(CCNc2ncnc3scc(C4COc5ccccc5O4)c23)cc1 (stereo not given) | – | – | 43.5 | 56.8 | 72.9 | –
O=C(NCc1ccc2c(c1)OCO2)C1CC(=O)N(c2ccc(O)cc2)C1 (stereo not given) | – | 2.1 | – | – | – | –
COCCNC(=O)C(c1ccc(C)o1)N(C(=O)c1snc(C(N)=O)c1N)c1cc(C)cc(C)c1 (stereo not given) | – | – | – | 65.9 | 55.8 | –
O=C(COc1cccc2ccccc12)NNC(=O)c1cccs1 | – | 2.9 | – | – | – | –
Cc1ccc(NS(=O)(=O)c2cc(C(=O)N3CCc4ccccc4C3)ccc2Cl)cc1 | 35 | – | 64 | – | – | –
COC(=O)c1nc(N)sc1-c1ccc(OC)cc1 | – | – | – | – | – | –
COc1ccc(F)cc1S(=O)(=O)n1cc(C)nc1-c1ccccc1 | · | – | · | – | – | –
CC1=C(OC(=O)c2ccccc2)C(C)(C)C(c2ccc(Br)cc2)OC1=O (stereo not given) | – | – | – | – | 60.7 | –
CCOC(=O)Cc1csc(NC(=O)CSc2nnc(-c3ccc(F)cc3)o2)n1 | – | – | – | – | 56.3 | –
CC(=O)Nc1nc2ccccc2n1Cc1ccccc1 | – | – | – | – | – | –
Cc1cc(Nc2nc3ccccc3nc2Cl)n(-c2ccc([N+](=O)[O-])cc2)n1 | – | – | 32.0 | – | – | –
CCOc1ccc(N2C(=O)CC(NCCc3ccncc3)C2=O)cc1 (stereo not given) | – | – | – | 52 | – | –
O=C(N1CCCCCC1)N1CCN(S(=O)(=O)N2CCCCC2)CC1 | – | – | – | – | – | –
N/C(=N\OS(=O)(=O)c1ccc(Br)cc1)c1ccncc1 | – | – | – | – | 58.0 | –
COc1cnc(N(C)C)nc1Sc1ccc(Cl)cc1 | – | – | – | – | – | –
COc1ccc2nc(N3CCCC3)[nH]c2c1 | – | – | – | – | – | –
Cn1ccnc1Sc1nc2ccccc2nc1NS(=O)(=O)c1ccccc1 | – | – | – | – | 98.4 | –
